Among all 1,000 compounds or so, about 230 (23%) were called active. Roughly 1% stayed inconclusive and do not appear here. No rule for the calls is given here. The list shows a part of the results. Entries with a potency or affinity are not part of this list.
target: Long-chain-fatty-acid--AMP ligase FadD28 (Mycobacterium tuberculosis (strain ATCC 25618 / H37Rv)) (UniProt P9WQ59); assay: inhibitors of FadD28 bisubstrate probe binding, dose response, biochemical, fluorescence polarization, cherry-pick (AID 624273); settings: series mostly up to 50 µM
Sequence (P9WQ59 whole entry, looked up): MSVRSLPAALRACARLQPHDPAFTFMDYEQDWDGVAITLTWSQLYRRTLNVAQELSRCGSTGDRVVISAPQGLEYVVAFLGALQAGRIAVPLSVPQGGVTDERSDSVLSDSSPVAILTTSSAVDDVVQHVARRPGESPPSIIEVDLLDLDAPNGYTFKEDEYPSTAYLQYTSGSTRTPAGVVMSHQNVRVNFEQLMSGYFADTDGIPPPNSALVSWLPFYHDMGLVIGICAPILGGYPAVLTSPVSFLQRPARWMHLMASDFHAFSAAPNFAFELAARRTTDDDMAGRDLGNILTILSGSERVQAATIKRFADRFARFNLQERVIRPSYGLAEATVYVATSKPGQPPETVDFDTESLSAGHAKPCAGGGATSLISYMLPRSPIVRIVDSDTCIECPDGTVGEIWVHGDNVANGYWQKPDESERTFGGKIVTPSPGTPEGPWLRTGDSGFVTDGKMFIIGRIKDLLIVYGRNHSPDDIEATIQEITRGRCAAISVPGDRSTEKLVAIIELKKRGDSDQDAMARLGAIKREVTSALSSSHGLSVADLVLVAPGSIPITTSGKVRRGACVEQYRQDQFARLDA

Row | SMILES | outcome
1 | CCCCC(=O)OCC(=O)C1(O)Cc2c(O)c3c(c(O)c2C(OC2CC(NC(=O)C(F)(F)F)C(O)C(C)O2)C1)C(=O)c1c(OC)cccc1C3=O (stereo not given) | inactive
2 | CN(Cc1cn(-c2ccccc2)nc1-c1ccc(F)cc1)C(=O)CCC(=O)O | inactive
3 | CCC(C)/C=C(C)/C=C/C1=CC2=C(Cl)C(=O)C(C)(OC(C)=O)C(=O)C2=CO1 (stereo not given) | inactive
4 | N#Cc1c(NC(=O)c2cccc(S(=O)(=O)Nc3ccc(C(=O)O)cc3)c2)sc2c1CCCC2 | inactive
5 | CCC1CCc2c(sc(NC(=O)CSc3nc(-c4ccco4)cc(C(F)(F)F)n3)c2C#N)C1 (stereo not given) | inactive
6 | COC1(OC)N=C(N)C2(C#N)C(c3ccc(F)cc3)C12C#N (stereo not given) | inactive
7 | CCCN(CC(=O)Nc1ccccc1C)C(=O)CCl | inactive
8 | O=C(CCc1nc2ccccc2c(=O)[nH]1)NCc1ccco1 | inactive
9 | Nc1ccc(Cc2ccc(N)c(C(=O)O)c2)cc1C(=O)O | inactive
10 | O=C(O)Cc1csc(-c2ccccc2)n1 | inactive
11 | CCN(CC)c1nc2n(c(=O)n1)CCO2 | inactive
12 | CC(C)(C)c1ccc(Cn2nnc3c(=O)[nH]c(C4CCCN(C(=O)c5ccco5)C4)nc32)cc1 (stereo not given) | inactive
13 | O=[N+]([O-])c1cc(Cl)ccc1Nc1ccccc1 | inactive
14 | Cn1nc([N+](=O)[O-])c(C(C#N)c2nc3ccccc3n2C)c(Cl)c1=O (stereo not given) | inactive
15 | CCOC(OCC)c1nc(N)[nH]c(=O)c1CCCCc1ccccc1 | inactive
16 | Cn1c(=O)c2c(ncn2CC(=O)N/N=C/c2ccc(Br)s2)n(C)c1=O | inactive
17 | CCN(CC)S(=O)(=O)c1ccc(NC(=O)COC(=O)c2cc(S(=O)(=O)Nc3ccc(OC)cc3)ccc2O)cc1 | inactive
18 | COc1ccc(NC(=O)Nc2c(O)ccc3ccccc23)cc1 | inactive
19 | Cc1[nH]n(-c2ccccc2)c(=O)c1N=Nc1c(Cl)cccc1Cl | inactive
20 | Cc1ccc(-n2cc(CNC(C)Cn3cncn3)c(-c3ccc(F)cc3)n2)cc1 (stereo not given) | inactive
21 | Cc1cccc(CN2C(=O)N/C(=C/c3cc(C)n(-c4cc(C)ccn4)c3C)C2=O)c1 | inactive
22 | O=C(O)CCC(=O)NC1CCCCC1 | inactive

Row | SMILES | outcome
23 | COc1ccc(NC(=O)CSc2n[nH]c(-c3ccco3)n2)cc1 | inactive
24 | O=C1C(=O)c2cccnc2-c2ncccc21 | inactive
25 | CC(=O)C1C(c2cccc([N+](=O)[O-])c2)C2C(C)=NN=C2CC1(C)O (stereo not given) | inactive
26 | COc1ccc(N2CCN(S(=O)(=O)c3ccc(-c4cc(C)no4)s3)CC2)cc1 | inactive
27 | COc1ccc(/C=N/N(Cc2ccccc2)c2ccccc2)cc1O | inactive
28 | Cc1ccc(S(=O)(=O)N2CCC(C(=O)NCCCN3CCOCC3)CC2)cc1C | inactive
29 | COc1cc(/C=C2\SC(=S)N(NC(=O)c3ccc(O)cc3)C2=O)ccc1O | inactive
30 | C=CCn1c(-c2cccn(Cc3ccc(Cl)cc3)c2=O)n[nH]c1=S | inactive
31 | O=C(O)c1ccc(N2CC3CC(C2)c2cccc(=O)n2C3)c(NS(=O)(=O)c2cccc(C(F)(F)F)c2)c1 (stereo not given) | inactive
32 | CN(C(=O)c1ccc(NC(=O)Cc2cccc(NC(=O)C3CCCN(C(=O)c4ccccc4)C3)c2)cc1)C1CC1 (stereo not given) | inactive
33 | COc1ccc(N2CCN(C(CNC(=O)COc3ccccc3)c3ccco3)CC2)cc1 (stereo not given) | inactive
34 | O=C(c1ccc(=O)[nH]n1)N1CCN(S(=O)(=O)c2cccc(F)c2)CC1 | inactive
35 | O=C(N/C(=C/c1ccc(Br)cc1)C(=O)N1CCCC1)c1ccccc1F | inactive
36 | FC(F)(F)c1cnc(C(c2ccccn2)c2ncn[nH]2)c(Cl)c1 (stereo not given) | inactive
37 | COc1cc2c3c(c1)/C(=C1/SC(NC(C)=O)=NC1=O)C(=O)N3C(C)(C)C=C2C | inactive
38 | Cc1ccc(NC(=O)C2CC(=O)N(c3ccc4c5c(cccc35)CC4)C2)cc1 (stereo not given) | inactive
39 | CCc1ccc(CN(C)Cc2nc(Cc3cccc(C(F)(F)F)c3)no2)nc1 | inactive
40 | COc1ccc(C(=O)NCC(=O)OCC(=O)NCc2cccs2)cc1 | inactive
41 | CCn1c(C)c(C)c2cc(C(=O)N3CCCC3)ccc21 | inactive
42 | CCc1ccccc1OCC(=O)Nc1ccc(S(N)(=O)=O)cc1 | inactive
43 | COc1ccc(CSCC(=O)Nc2ccc(S(=O)(=O)N3CCCCCC3)cc2)cc1 | inactive
44 | Cn1cc(S(=O)(=O)N2CCCC2)cc1C(=O)NCCc1ccccc1 | inactive

Row | SMILES | outcome
45 | COc1cccc(OC)c1OCCN(C)C | inactive
46 | COc1cccc(CCNCc2ccc(SC)cc2)c1 | inactive
47 | O=C(NCc1cccnc1)c1cc(-c2ccccc2)on1 | inactive
48 | Cc1cccc2sc(NNC(=O)c3ccc(S(=O)(=O)N4CCCC(C)C4)cc3)nc12 (stereo not given) | inactive
49 | CCOc1ccc(S(=O)(=O)N2CCN(C(=S)NCC3CCCO3)CC2)cc1 (stereo not given) | inactive
50 | CN(C)/C=C/C(=O)c1ccc([N+](=O)[O-])c(CS(=O)(=O)c2ccc(Cl)cc2)c1 | inactive
51 | Cc1cc(C)cc(N(C(=O)C(F)(F)F)C(C(=O)NC2CCCCC2)c2cccs2)c1 (stereo not given) | inactive
52 | Cc1ccc(C)c(C(=O)CN2C(=O)C(=O)N(C3CCCC3)C2=O)c1 | inactive
53 | CCc1cccc2c(C(=O)CN3C(=O)NC4(CCCCC4)C3=O)c[nH]c12 | inactive
54 | O=c1oc2c(CN3CCOCC3)c(O)c(Cl)cc2c2c1CCCC2 | inactive
55 | CCCCCCCCSc1nnc(CSc2nc3nc(C)cc(C)n3n2)o1 | inactive
56 | CCc1ccccc1Nc1nc(-c2cccnc2)cs1 | inactive
57 | CC1CCCCN1C(=O)CCS(=O)(=O)c1cccc2nonc12 (stereo not given) | inactive
58 | CSc1ccc(NC(=O)Nc2ccc(C(=O)NCC(=O)O)cc2)cc1 | inactive
59 | CCCCCCCCCCCCCCCC(=O)Nc1ccn(C2OC(CO)C(O)C2O)c(=O)n1 (stereo not given) | inactive
60 | COc1ccc(-c2noc(CNC(=O)c3ccc4c(c3)OCO4)n2)cc1 | inactive
61 | O=[N+]([O-])c1cc(C(F)(F)F)ccc1NCCc1c[nH]c2ccc(O)cc12 | inactive
62 | O=C(C(=O)N1CCCCCC1)c1c[nH]c2ccccc12 | inactive
63 | Nc1cc(OC(=O)c2ccc(F)cc2)nn1S(=O)(=O)c1ccccc1 | inactive
64 | COc1ccc(C2C(C#N)=C(N)N(c3ccccc3)C3=C2C(=O)CCC3)cc1Cn1cc([N+](=O)[O-])cn1 (stereo not given) | inactive
65 | COc1cc(/C=C2\SC(=S)N(NC(=O)c3ccccc3O)C2=O)ccc1O | inactive
